Experimental data from PubChem BioAssay (NCATS).
Unmarked numbers belong to inactive results. Calls follow the shape of the dose curve; as a rule, active = well fitted inhibition curve with a large enough effect; inconclusive = small, poorly fitted or top-dose-only effect; inactive = flat fitted curve, though single readings scatter. Where a SMILES comes first, the peptide text is derived from it.

system: Nanoluciferase (engineered Oplophorus gracilirostris luciferase); test: Primary Nanoluciferase (NLuc) qHTS assay for identification of artifact compounds. (AID 1845222); details: NLuc-conditioned medium, Nano-Glo luminescence, 5 min; series mostly up to 54.1 µM; activity, negative = inhibition: at the top concentration;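 also: NLuc secreted into diluted conditioned medium of S16 cells; 0% = DMSO and -100% = no enzyme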
Summary of the method: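 Using secreted nanoluciferase in S16 culture medium (0.22 um filtered, 1:55 dilution), compounds were preincubated 15 min at RT. Signal was generated with Nano-Glo reagent (1:100) over 5 min.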

Q: Which activity, negative = inhibition does the source give for CC1OC(OC2C(OC3C(O[C@H]4CC[C@@]5(C)C(CC[C@]6(C)C5CC=C5C7CC(C)(C)CC(O)[C@]7(C)CC[C@]56C)C4(C)C)OC(C(=O)O)C(O)C3O)OCC(O)C2O)C(O)C(O)C1O (stereo partly specified) here?
A: 4.85% [at 11.6 µM]

Q: For C=C1CC[C@@H]2[C@](C)(CO)[C@H](O[C@@H]3O[C@H](CO)[C@@H](O)[C@H](O)[C@H]3O)CC[C@@]2(C)[C@@H]1C/C=C1/C(=O)OC[C@H]1O, which “activity, negative = inhibition” value is on record?
A: -17.8% [at 25.7 µM]

Q: How did the “activity, negative = inhibition” value turn out when FC(F)(F)Oc1ccc(-c2ccc3nnc(C(F)(F)F)n3c2)cc1 was run?
A: 1.54%

Q: With COc1ccc(-c2ccn(CC[C@](C)(C(=O)NO)S(C)(=O)=O)c(=O)c2)c(F)c1 as the compound, how does the “activity, negative = inhibition” value read?
A: 1.09%

Q: For CCCC/C=C\CCCCCc1cc(=O)c2ccccc2n1C, which “activity, negative = inhibition” value is on record?
A: -3.58%

Q: For COc1cc([C@H]2OC[C@](O)(Cc3ccc(O[C@@H]4O[C@H](CO)[C@@H](O)[C@H](O)[C@H]4O)c(OC)c3)[C@@H]2CO)ccc1O, which “activity, negative = inhibition” value is on record?
A: 3.94% [at 25.7 µM]

Q: Which “activity, negative = inhibition” value does the source give for N#CN1CCC[C@@H](n2nc(-c3ccc(Oc4ccc(F)cc4F)cc3)c(C(N)=O)c2N)C1 here?
A: 4.69%

Q: With COc1cc(O)cc(O[C@@H]2O[C@H](CO)[C@@H](O[C@@H]3OC[C@](O)(CO)[C@H]3O)[C@H](O)[C@H]2O)c1OC as the compound, how does the “activity, negative = inhibition” value read?
A: 0.0988% [at 25.7 µM]

Q: For CSCC[C@H](NC(=O)[C@H](CO)NC(=O)[C@H](CCC(=O)O)NC(C)=O)C(=O)N[C@H](C=O)CC(=O)O (Ac-ESMD-aldehyde), which activity, negative = inhibition is on record?
A: 3.03% [at 11.6 µM]

Q: How did the “activity, negative = inhibition” value turn out when C=Cc1cc2oc(-c3ccc(O)c(F)c3)nc2cc1O was run?
A: 4.07%

Q: For C=C1C2CCC3C(CCC4[C@@]3(C)CCC[C@@]4(C)C(=O)O)(C2)[C@@H]1OC(=O)/C(C)=C\C (stereo partly specified), which “activity, negative = inhibition” value is on record?
A: 4.64% [at 25.7 µM]
